Some test systems named below: SK-MEL-2 melanoma; EKVX NSCLC; SN12C renal; UO-31 renal; TK-10 renal; ACHN renal; CAKI-1 renal; A498 renal; CCRF-CEM leukemia; MOLT-4 leukemia; SR leukemia; RPMI-8226 leukemia; OVCAR-8 ovarian; OVCAR-5 ovarian; OVCAR-4 ovarian; SK-OV-3 ovarian; IGROV1 ovarian; OVCAR-3 ovarian; HS 578T breast; NCI/ADR-RES ovarian.
Holding throughout (experiment): NCI-60 one-dose screen, 48 h (100 = growth as untreated, 0 = no growth, -100 = all killed)
Common to all, as to settings: 10 µM unless noted

SMILES strings stand for the structures. The panel holds about 83,000 compounds, 20% with a hit somewhere; the sample as a whole holds those more often.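 A percent growth of 40 corresponds to 60% growth inhibition; 0 means no net growth; -100 means all cells died. Active threshold: below 10.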 Values without a mark were called inactive. Calls of active or inactive are those of the source.

Take `Cc1c(CC(=O)Nc2ccccc2)nnn1-c1ccccc1`: the growth in the test with SK-MEL-2 melanoma was 107%; with EKVX NSCLC it was 104%; in the test with SN12C renal, 108%; in the test on UO-31 renal it was 88.2%; in the test with TK-10 renal, 101%; with ACHN renal, 109%. In addition, the growth in the test on CAKI-1 renal was 97.5%; in the test on A498 renal it was 108%; in the test with CCRF-CEM leukemia it was 105%; in the test with MOLT-4 leukemia, 99.7%; with SR leukemia it was 103%; in the test on RPMI-8226 leukemia, 103%. Moreover, the growth with OVCAR-8 ovarian was 105%; in the test with OVCAR-5 ovarian it was 108%; in the test on OVCAR-4 ovarian, 115%; in the test on SK-OV-3 ovarian, 110%; with IGROV1 ovarian, 106%; in the test on OVCAR-3 ovarian it was 115%. In addition, the growth is 102% with HS 578T breast and 99.5% in the test on NCI/ADR-RES ovarian.
`NCCCCCNc1noc(Cc2c[nH]c3cc(Br)ccc23)n1`: the growth in the test on SK-MEL-2 melanoma is 4.12% (active); with EKVX NSCLC, 33%; in the test with SN12C renal, 42.7%; in the test on UO-31 renal it was 41.8%; in the test on TK-10 renal, 38.6%; in the test with ACHN renal, 52.2%. Also, the growth is 35.3% in the test on CAKI-1 renal; 16.1% in the test with A498 renal; 2.39% (active) in the test with CCRF-CEM leukemia; 29.3% in the test with MOLT-4 leukemia; 10.5% in the test with SR leukemia; 4.37% (active) with RPMI-8226 leukemia. The growth is 28.4% in the test on OVCAR-8 ovarian; 58.1% in the test on OVCAR-5 ovarian; 46.8% in the test with OVCAR-4 ovarian; -1.93% (active) in the test with SK-OV-3 ovarian; 34.5% in the test with IGROV1 ovarian; -50.2% (active) with OVCAR-3 ovarian. Further, the values for the growth with HS 578T breast and in the test with NCI/ADR-RES ovarian were 19.8% and -13.6% (active), respectively.
On to `COc1cccc2cc(N(C)c3nc(C)nc4c3CCC4)ccc12`, for which the growth in the test with SK-MEL-2 melanoma is 41%; in the test with EKVX NSCLC it was 56.1%; in the test on SN12C renal, 17.2%; in the test with UO-31 renal, 38.7%; in the test on TK-10 renal, 58%; in the test with ACHN renal, 27.3%. The growth with CAKI-1 renal is 18.4%; with A498 renal, -11.4% (active); with CCRF-CEM leukemia, 15.2%; in the test on MOLT-4 leukemia, 14.8%; in the test on SR leukemia it was 9.67% (active); in the test on RPMI-8226 leukemia, 29.2%. Besides, the growth was 10.5% in the test with OVCAR-8 ovarian; 52.2% in the test on OVCAR-5 ovarian; 47.1% in the test on OVCAR-4 ovarian; 19.5% with SK-OV-3 ovarian; 24.2% in the test with IGROV1 ovarian; -18.1% (active) in the test on OVCAR-3 ovarian. Further, the growth with HS 578T breast is 17.9%; with NCI/ADR-RES ovarian it was 12.6%.
Take `CN(C)CCOc1ccc(/C(=C(/CCCCCCCCCC[P+](c2ccccc2)(c2ccccc2)c2ccccc2)c2ccccc2)c2ccccc2)cc1`: the growth with SK-MEL-2 melanoma was -75.9% (active); in the test with EKVX NSCLC it was -86.1% (active); with SN12C renal, -86.2% (active); in the test on UO-31 renal it was -90.3% (active); in the test on TK-10 renal it was -82.7% (active); in the test on ACHN renal, -95.8% (active). In addition, the growth is -93.2% (active) with CAKI-1 renal; -92.9% (active) in the test on A498 renal; -56% (active) in the test with CCRF-CEM leukemia; -60% (active) in the test on MOLT-4 leukemia; -53.4% (active) in the test with SR leukemia; -48.3% (active) in the test on RPMI-8226 leukemia. The growth is -53.5% (active) in the test on OVCAR-8 ovarian; -97.2% (active) with OVCAR-5 ovarian; -81.6% (active) in the test with OVCAR-4 ovarian; -81% (active) in the test on SK-OV-3 ovarian; -76.5% (active) in the test with IGROV1 ovarian; -93.9% (active) in the test with OVCAR-3 ovarian. Moreover, the growth is -36.4% (active) in the test on HS 578T breast and -69% (active) with NCI/ADR-RES ovarian.
Consider `CCN(CC)CCOc1ccc(/C(=C(\C)Cc2ccc(OC)cc2)c2ccc(O)cc2)cc1`, for which the growth was -45.7% (active) in the test on SK-MEL-2 melanoma; 66.5% with EKVX NSCLC; 54.9% with SN12C renal; -34.2% (active) in the test on UO-31 renal; 35.8% in the test with TK-10 renal; 18.9% in the test on ACHN renal. Also, the growth with CAKI-1 renal is -21.3% (active); with A498 renal, 92.9%; with CCRF-CEM leukemia, -3.51% (active); with MOLT-4 leukemia, -9% (active); in the test on SR leukemia, -52.4% (active); with RPMI-8226 leukemia, -33.2% (active). Further, the growth with OVCAR-8 ovarian was 29%; in the test with OVCAR-5 ovarian it was 69.3%; in the test on OVCAR-4 ovarian it was 46.7%; in the test with SK-OV-3 ovarian, 64.5%; in the test with IGROV1 ovarian, 47.3%; in the test with OVCAR-3 ovarian, 46.7%. For the same compound, the values for the growth in the test on HS 578T breast and with NCI/ADR-RES ovarian were 33.5% and 53.1%, respectively.
As to `CC/C(=C(/c1ccc(Cl)cc1)c1ccc(OCCN2CCCCCC2)cc1)c1ccccc1`, the growth was 98.7% in the test on SK-MEL-2 melanoma; 85% in the test on EKVX NSCLC; 77% in the test on SN12C renal; 61.8% in the test with UO-31 renal; 102% in the test on TK-10 renal; 103% with ACHN renal. Moreover, the growth in the test with CAKI-1 renal was 85.1%; with A498 renal, 80.2%; with CCRF-CEM leukemia it was 44.3%; with MOLT-4 leukemia, 68.8%; in the test with SR leukemia, 6.94% (active); with RPMI-8226 leukemia, 48.9%. Also, the growth is 84.8% in the test with OVCAR-8 ovarian; 85.2% with OVCAR-5 ovarian; 79.6% with OVCAR-4 ovarian; 114% with SK-OV-3 ovarian; 97.3% in the test with IGROV1 ovarian; 93.9% in the test on OVCAR-3 ovarian. In addition, the growth in the test on HS 578T breast is 89.7%; with NCI/ADR-RES ovarian, 90.8%.
With `COc1ccc(-c2nc3cc(C(=O)NC4CCCCC4)ccc3n2C2CCCCC2)cc1`, the growth was 92.4% in the test with SK-MEL-2 melanoma; 69.2% with EKVX NSCLC; 96.4% in the test on SN12C renal; 82.6% with UO-31 renal; 91.5% with TK-10 renal; 87% in the test on ACHN renal. For the same compound, the growth was 89.2% in the test on CAKI-1 renal; 103% in the test on A498 renal; 94.4% in the test with CCRF-CEM leukemia; 74.5% in the test on MOLT-4 leukemia; 51.2% with SR leukemia; 79.2% in the test with RPMI-8226 leukemia. In addition, the growth in the test on OVCAR-8 ovarian was 107%; with OVCAR-5 ovarian, 85.6%; in the test on OVCAR-4 ovarian, 86.6%; in the test with SK-OV-3 ovarian, 98.7%; with IGROV1 ovarian, 101%; in the test with OVCAR-3 ovarian it was 89.1%. For the same compound, the growth with HS 578T breast is 105%; in the test on NCI/ADR-RES ovarian it was 90.7%.
For the compound `COc1cc(C(=O)c2c(-c3ccccc3)oc3ccccc23)cc(OC)c1O`, the growth with SK-MEL-2 melanoma was 50.9%; in the test with EKVX NSCLC, 51.3%; with SN12C renal, 43.9%; in the test on UO-31 renal, 51.9%; in the test on TK-10 renal, 78.4%; in the test with ACHN renal, 41.7%. Besides, the growth in the test with CAKI-1 renal was 32.7%; in the test with A498 renal it was 1.19% (active); in the test on CCRF-CEM leukemia it was 13.9%; with MOLT-4 leukemia, 28.6%; with SR leukemia, 13.7%; in the test with RPMI-8226 leukemia it was 24.7%. Also, the growth was 34.6% in the test with OVCAR-8 ovarian; 99.8% in the test with OVCAR-5 ovarian; 56.3% in the test on OVCAR-4 ovarian; 51.2% in the test on SK-OV-3 ovarian; 41.1% in the test on IGROV1 ovarian; 2.25% (active) in the test on OVCAR-3 ovarian. Further, the growth in the test with HS 578T breast was -3.45% (active); in the test on NCI/ADR-RES ovarian, 21.8%.
